In PubChem BioAssay (NCI):
About 83,000 compounds went through this panel and 20% of them were active in at least one assay; those are over-represented in the sample as a whole.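 How to read the values: 0–100, growth inhibition (40 = 60% inhibited); 0, no net growth; -100 to 0, cell death (-40 = 40% of starting cells died; -100 = all dead).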 Activity calls are given as the source filed them.

tested on: OVCAR-5 ovarian; test: NCI-60 one-dose screen, 48 h (100 = growth as untreated, 0 = no growth, -100 = all killed); conditions: 10 µM
Procedure: Growth inhibition of the OVCAR-5 human tumor cell line is measured as a screen for anti-cancer activity. Cells are grown in 96 well plates and exposed to the test compound for 48 hours. Compounds are tested at a single concentration, which is 10^-5 M for most compounds. The reported endpoint is percent growth (GI% or GIPRCNT), where numbers from 0 - 100% represent growth inhibition, and numbers from -100% - 0 represent cell death. For example, a value of 40 represents 60% growth inhibition. A value of 0 means no net growth occurred over the course of the experiment. A value of -40 indicates 40% of cells at the beginning of the experiment died by the end of the experiment. A value of -100 means all cells are dead at the end of the experiment.
NCI-60 Human Tumor Cell Lines Screen was performed using the standard one-dose NCI protocol, which is described in more detail at https://dtp.cancer.gov/discovery_development/nci-60/default.htm.
Compounds with GIPRCNT values below 10 were considered active. Activity score was based on GIPRCNT using the following formula: […]
Score is 0 for GIPRCNT values of 100 or above, 50 for GIPRCNT values of 0, and 100 for GIPRCNT values of -100.

| Compound | growth |
| --- | --- |
| COc1cc(OC)c(/C=C/C(=O)c2nc3ccccc3n2Cc2ccc(F)cc2)c(OC)c1 | 112% (inactive) |
| O=C(/C=C/c1ccc(Br)cc1)c1nc2ccccc2n1Cc1ccc(Br)cc1 | -43.4% (active) |
| C#CCCCN(CCNc1ccnc2cc(Cl)ccc12)C(=O)CCC(=O)O[C@@H]1O[C@@H]2OC3(C)CC[C@H]4[C@H](C)CC[C@@H]([C@H]1C)[C@@]24OO3 | 45.1% (inactive) |
| COC(=O)CCn1c(-c2ccc(-n3cc(-c4ccc(O[C@H]5O[C@@H]6OC7(C)CC[C@H]8[C@H](C)CC[C@@H]([C@H]5C)[C@@]68OO7)cc4)nn3)cc2)nc2ccccc21 | 36.6% (inactive) |
| O=C([Se]C1C=CCCC1)c1ccc(C(=O)[Se]C2C=CCCC2)s1 (stereo not given) | -89.2% (active) |
| O=C(/C=C/c1ccc(Cl)cc1Cl)c1nc2ccccc2n1Cc1ccc(F)cc1 | 67.3% (inactive) |
| O=C(/C=C/c1cccc(Br)c1)c1nc2ccccc2n1Cc1ccc(Br)cc1 | -50.4% (active) |
| CC[C@]12C=CCN3CC[C@@]4(c5ccc(OC)cc5N(C)[C@H]4[C@@](O)(C(=O)OC)[C@@H]1OC(=O)CCC[P+](c1ccc(F)cc1)(c1ccc(F)cc1)c1ccc(F)cc1)[C@@H]32 | 67% (inactive) |
| C[C@H]1[C@H](OC(=O)CCC(=O)N(CCCc2cn(-c3ccc([N+](=O)[O-])cc3)nn2)CCNc2ccnc3cc(Cl)ccc23)O[C@@H]2OC3(C)CC[C@H]4[C@H](C)CC[C@@H]1[C@@]24OO3 | 54.3% (inactive) |
| C#CC[Se]C(=O)c1ccc(C(=O)[Se]CC#C)s1 | 81.3% (inactive) |
| C[C@H]1[C@H](OC(=O)CCC(=O)N(CCCc2cn(-c3ccc(CN4CCOCC4)cc3)nn2)CCNc2ccnc3cc(Cl)ccc23)O[C@@H]2OC3(C)CC[C@H]4[C@H](C)CC[C@@H]1[C@@]24OO3 | 42.1% (inactive) |
| Cc1ccc2[nH]c(=S)n(-c3ccc(F)cc3)c(=O)c2c1 | 106% (inactive) |
| O=C(NC([Se])=NC1CCCCC1)c1ccc2c(c1)OCO2 | 72% (inactive) |
| CC12OOC(C)(OO1)C2CCC(=O)NCCNc1ccnc2cc(Cl)ccc12 (stereo not given) | 102% (inactive) |
| COCCOCCOCCOc1ccc(-n2cc(CCCN(CCNc3ccnc4cc(Cl)ccc34)C(=O)CCC(=O)O[C@@H]3O[C@@H]4OC5(C)CC[C@H]6[C@H](C)CC[C@@H]([C@H]3C)[C@@]46OO5)nn2)cc1 | 52.2% (inactive) |
| CC12CCC3(CCC(=O)NCCCNc4ccnc5cc(Cl)ccc45)[C@@](C)(OO[C@]3(C)O1)O2 | 4.68% (active) |
| CN(C)CCc1cn(C2CCC2)c2cccc(O)c12 | 79.8% (inactive) |
| O=C(/C=C/c1ccc(Cl)cc1Cl)c1nc2ccccc2n1Cc1ccc(Br)cc1 | 98% (inactive) |
| O=C(/C=C/c1ccc(Cl)cc1)c1nc2ccccc2n1Cc1ccc(Br)cc1 | 89.9% (inactive) |
| COP(=O)(CC(F)(F)C(F)(F)F)OC | 68.9% (inactive) |

| Compound | growth |
| --- | --- |
| O=C(/C=C/c1ccccc1)c1nc2ccccc2n1Cc1ccc(Br)cc1 | -62.3% (active) |
| C=CCN=C([Se])NC(=O)c1ccc2c(c1)OCO2 | 117% (inactive) |
| CC[C@]12C=CCN3CC[C@@]4(c5ccc(OC)cc5N(C)[C@H]4[C@@](O)(C(=O)OC)[C@@H]1OC(=O)CCCC[P+](c1ccc(C)cc1)(c1ccc(C)cc1)c1ccc(C)cc1)[C@@H]32 | -96% (active) |
| CC(=O)Oc1ccccc1C(=O)NC([Se])=NC1CCCCC1 | -30.3% (active) |
| O=C(NCCCCC(c1ccc(F)cc1)c1ccc(F)cc1)Nc1ccc([N+](=O)[O-])c(C(F)(F)F)c1 | 11.8% (inactive) |
| O=C(/C=C/c1ccco1)c1nc2ccccc2n1Cc1ccc(Br)cc1 | 57% (inactive) |
| CCOC(=O)C1=C(Nc2ccccc2)C(=O)OC12C(=O)Nc1ccccc12 (stereo not given) | 103% (inactive) |
| C#CC[Se]C(=O)c1ccc2n[se]nc2c1 | 75.7% (inactive) |
| CC1=C2C(=C[C@@](C)(COP(=O)(Oc3ccccc3)Oc3ccccc3)[C@@H]2O)C(=O)[C@@](C)(O)C12CC2 | -64.5% (active) |
| CC[C@]12C=CCN3CC[C@@]4(c5ccc(OC)cc5N(C)[C@H]4[C@@](O)(C(=O)OC)[C@@H]1OC(=O)CCCC[P+](c1ccc(OC)cc1)(c1ccc(OC)cc1)c1ccc(OC)cc1)[C@@H]32 | -98.6% (active) |
| C[C@H]1[C@H](OC(=O)CCC(=O)Nc2cnccn2)O[C@@H]2OC3(C)CC[C@H]4[C@H](C)CC[C@@H]1[C@@]24OO3 | 35.2% (inactive) |
| COC(=O)C[C@](O)(CCC(C)C)C(=O)O[C@@H]1C(OC)=C[C@]23CCCN2CCc2cc4c(cc2[C@H]13)OCO4 | -35.9% (active) |
| CC(C)N=C([Se])NC(=O)c1ccccc1 | -55.9% (active) |
| COc1ccc(OC)c(/C=C/C(=O)c2nc3ccccc3n2Cc2ccc(F)cc2)c1 | -43% (active) |
| CC[C@]12C=CCN3CC[C@@]4(c5ccc(OC)cc5N(C)[C@H]4[C@@](O)(C(=O)OC)[C@@H]1OC(=O)CCC[P+](c1ccc(C)cc1)(c1ccc(C)cc1)c1ccc(C)cc1)[C@@H]32 | -95.9% (active) |
| COc1cc2cc(C(=O)N3C[C@@H](CCl)c4c3cc(OC(=O)N3CCN(C)[C@@H]5CSSC[C@H]53)c3ccccc43)[nH]c2c(OC)c1OC | -20.4% (active) |
| COc1cc2cc(C(=O)N3C[C@@H](CCl)c4c3cc(OC(=O)N3CCN(C(=O)CCC(=O)N5CCN(C)CC5)[C@@H]5CSSC[C@@H]53)c3ccccc43)[nH]c2c(OC)c1OC | -35.6% (active) |
| CC12OOC(C)(OO1)C2CCC(=O)NCCCNc1ccnc2cc(Cl)ccc12 (stereo not given) | 84.4% (inactive) |
| CC1=C(C=O)C2=C(C)C3(CC3)[C@@](C)(O)C(=O)C2=C1 | 36.7% (inactive) |
| Cc1c2oc3c(C)ccc(C(=O)N[C@@H]4C(=O)N[C@H](C(C)C)C(=O)N5CCC[C@H]5C(=O)N(C)CC(=O)N(C)[C@@H](C(C)C)C(=O)OC4C)c3nc-2c(C(=O)N[C@@H]2C(=O)N[C@H](C(C)C)C(=O)N3CC(=O)C[C@H]3C(=O)N(C)CC(=O)N(C)[C@@H](C(C)C)C(=O)OC2C)c(N)c1=O (stereo not given in full) | 5.55% (active) |
